The values that follow come from PubChem BioAssay AID1220 (Sanford-Burnham Center for Chemical Genomics, 2008).

The inhibition is the drop in the measured response relative to a control, in per cent.

The whole screen tested about 190,000 compounds, of which about 1,300 (0.68%) were called active. Rule as the data show it: active = inhibition above about 50%; inactive = the rest. For the sample, actives were picked, then their nearest neighbours and some compounds at random.

Sequence of Mannose-6-phosphate isomerase (Homo sapiens) (P34949 whole entry, looked up): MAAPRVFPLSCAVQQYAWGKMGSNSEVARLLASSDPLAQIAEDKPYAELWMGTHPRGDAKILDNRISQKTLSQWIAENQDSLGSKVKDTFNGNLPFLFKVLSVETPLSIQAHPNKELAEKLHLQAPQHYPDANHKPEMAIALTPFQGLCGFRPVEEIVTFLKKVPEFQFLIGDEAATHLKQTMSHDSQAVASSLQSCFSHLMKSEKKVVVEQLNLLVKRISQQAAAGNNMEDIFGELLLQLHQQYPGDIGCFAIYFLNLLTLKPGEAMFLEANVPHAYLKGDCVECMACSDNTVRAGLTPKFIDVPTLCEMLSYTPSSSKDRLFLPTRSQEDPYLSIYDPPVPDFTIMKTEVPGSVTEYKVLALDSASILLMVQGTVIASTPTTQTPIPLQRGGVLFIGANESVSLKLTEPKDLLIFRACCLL

The assay has as its target Mannose-6-phosphate isomerase (Homo sapiens) (UniProt P34949). Description: human PMI inhibitors, high substrate, primary screen, biochemical, fluorescence intensity, high mannose 6-phosphate (AID 1220). To be noted: recombinant PMI enzyme, coupled fluorescence intensity; at 20 µM; stronger effect = higher value.
`O=S(=O)(N/N=C/c1ccc(F)cc1)c1ccccc1`: the inhibition is 4.7% (inactive).

As to `O=C(O)c1ccc(Cl)c(S(=O)(=O)Nc2ccccc2N2CCOCC2)c1`, the inhibition is -3.7% (inactive).

For the molecule `CC(=O)N1c2ccccc2C(C)(C)C2CCC(C)CC21` (stereo unspecified), the inhibition was -3.5% (inactive).

Regarding `CCN(CC)c1ccc(/C=N/NC(=S)NC)c(O)c1`, the inhibition was 21.9% (inactive).

As for `CCOc1ccccc1-n1cnc2cc(C(=O)NCc3ccco3)ccc21`, the inhibition is -4.7% (inactive).

As to `O=S1(=O)Nc2c(ccc3cccnc23)-c2ccccc21`, the inhibition is 69.5% (active).

In the case of `COc1cc(CC(=O)OCC(=O)Nc2ccc([N+](=O)[O-])cc2)cc(OC)c1OC`, the inhibition is 5.9% (inactive).

As to `CC(C)c1ccc(S(=O)(=O)/N=C2/C=CC(=O)c3ccccc32)cc1`, the inhibition was 44.1% (inactive).

For `O=C(COC(=O)[C@H](Cc1ccccc1)NC(=O)c1ccco1)NC(c1ccccc1)c1ccccc1`, the inhibition is 11.5% (inactive).

Regarding `C=CCn1c(NS(=O)(=O)c2ccccc2)c(S(=O)(=O)c2ccc(C)cc2)c2nc3ccccc3nc21`, the inhibition was 52.4% (active).

In the case of `COc1ccc(C(NC(C)=O)c2c(O)ccc3ccccc23)cc1OC` (stereo unspecified), the inhibition is 8.9% (inactive).

For `C=CCNc1nc(N2CCOCC2)c(C#N)c2c1CN(C)CC2`, the inhibition was 37.3% (inactive).

For the molecule `O=C(CCOc1ccccc1)Nc1cccc(S(=O)(=O)Nc2ccccc2Cl)c1`, the inhibition is 13.1% (inactive).

For `CNc1cccc2c1C(=O)c1ccccc1C2=O`, the inhibition was 24.4% (inactive).

Take `CCC(C)c1ccc(NC(=S)NCCn2cc(Br)cn2)cc1` (stereo unspecified): the inhibition is 14.5% (inactive).

In the case of `CCn1nc(C)c(C(=O)Nc2cc(Oc3ccc(Cl)cc3)cc([N+](=O)[O-])c2)c1C`, the inhibition was 4.3% (inactive).

`CCOC(=O)C1CCN(C(=O)CSc2nccc(C)n2)CC1`: the inhibition was -8.5% (inactive).

As for `COc1ccc2nc3ccccc3nc2c1NC(=O)c1ccc(Cl)cc1`, the inhibition is 23% (inactive).

For `COc1ccc2c(C)cc(=O)[nH]c2c1`, the inhibition was -3% (inactive).

As to `c1coc(C2=Nc3cccc4cccc(c34)N2)c1`, the inhibition is 63.6% (active).

On to `O=C(Oc1c(CN2CCOCC2)cc(Cl)c2cccnc12)c1ccccc1F`, for which the inhibition was 51.4% (active).

Turning to `CN(C)c1cccc(C(=O)NC2CCCCCC2)c1`, the inhibition was 5.6% (inactive).

With `Oc1[nH]c2ccccc2c1C=Nc1ccc2c(c1)OCO2`, the inhibition was 8.6% (inactive).

Turning to `NC(=O)C1=C[C@@H](c2ccccc2)C[C@@H](OCc2ccc(CO)cc2)O1`, the inhibition was 66% (active).

For the molecule `Nc1cc(N2CCCC2)c(Cl)cc1[N+](=O)[O-]`, the inhibition was 25.9% (inactive).

With `C/C(=N\Nc1ccccn1)c1ccc(C(C)C)cc1`, the inhibition was 11.6% (inactive).

Regarding `COc1ccccc1-c1nc2cc3ccccc3cc2nc1-c1ccccc1`, the inhibition is 50.6% (active).

As for `Cc1cc(-n2c(C)cc(C(=O)COc3ccccc3[N+](=O)[O-])c2C)no1`, the inhibition was 9.1% (inactive).

For the molecule `Cc1ccc(-c2cc(C(=O)O)n(-c3ccc(S(N)(=O)=O)cc3)n2)cc1`, the inhibition is -17.2% (inactive).

Regarding `CN1C(=O)CC(C(=O)O)SC1=Nc1ccc(F)cc1` (stereo unspecified), the inhibition was -4.1% (inactive).

On to `CCCC(=O)Nc1ccc(C(N)=O)cc1`, for which the inhibition was 5.2% (inactive).

`Cc1cccc(N2CSC3=C(C#N)C(c4ccc(C)o4)CC(=O)N3C2)c1` (stereo unspecified): the inhibition was -1.2% (inactive).

As to `O=C(CCOc1ccccc1)Nc1cccc([N+](=O)[O-])c1`, the inhibition was -0.7% (inactive).

`Clc1ccc(-c2nnc3n2CCCCS3)cc1`: the inhibition is -8.4% (inactive).

Take `COc1ccc(/C=C/C(=O)OCCCN(C)C)cc1`: the inhibition was -6.3% (inactive).

As to `Oc1ccc(Br)cc1C=Nc1ccc2c3c(cccc13)CC2`, the inhibition is 67.1% (active).

In the case of `CCOc1ccc(CN2CCN(S(=O)(=O)c3ccc(NC(C)=O)cc3)CC2)cc1OC`, the inhibition was -3.6% (inactive).

For `CCOc1cc(NC(=S)NCC2CCCO2)c(OCC)cc1NC(=O)CC(C)C` (stereo unspecified), the inhibition is 15.4% (inactive).

Consider `COc1cc(OC)c(Cl)cc1N`, for which the inhibition was 44.9% (inactive).

`CC(=O)c1ccc(NC(=O)Nc2ccc([N+](=O)[O-])cc2)cc1`: the inhibition was -0.1% (inactive).

In the case of `Oc1ccc2ccccc2c1C=Nc1cc(C(F)(F)F)ccc1N1CCCC1`, the inhibition is 52.1% (active).

In the case of `CCOc1cc(CNCc2ccccn2)cc(Cl)c1OC`, the inhibition is -0.7% (inactive).

Consider `CN(Cc1ccccc1)C(=O)CC(c1ccccc1)c1cc(Cl)ccc1O` (stereo unspecified), for which the inhibition is 4.5% (inactive).

On to `C=CCNc1cc(N2CCCC2)ccc1[N+](=O)[O-]`, for which the inhibition is 51.8% (active).

With `Cc1c2cnn(-c3ccccc3)c(=O)c2c(C)n1CCCC(=O)N1CCN(c2ncccn2)CC1`, the inhibition was -2.5% (inactive).

With `Cc1ccc(NC(=O)CN2CCN(CCN=CC3=C(O)CC(C)(C)CC3=O)CC2)cc1`, the inhibition was -3.9% (inactive).

With `CCOC(=O)c1sc2ncnc(N3CCN(CC)CC3)c2c1C`, the inhibition is -2.6% (inactive).

For the molecule `O=C(CNC(=S)N(CCCN1CCOCC1)Cc1cccs1)N1CCCCCC1`, the inhibition is 55.1% (active).

Take `COc1ccc(C2CC(=O)N3CN(c4ccc(C)c(Cl)c4)CSC3=C2C#N)cc1OC` (stereo unspecified): the inhibition was -27.1% (inactive).

`COc1ccc(C(CC(=O)Nc2cc([N+](=O)[O-])ccc2OC)c2ccccc2)cc1` (stereo unspecified): the inhibition was 54.1% (active).

On to `CCOC(=O)C1CCN(C(C)=C2C(=O)c3ccccc3C2=O)CC1`, for which the inhibition is -9.2% (inactive).

Take `O=C(/C=C/c1cccs1)NC1CCS(=O)(=O)C1` (stereo unspecified): the inhibition is 54.7% (active).

Consider `CCN(CC)c1ccc(/C=N/N2CCN(Cc3ccc(C)cc3)CC2)c(O)c1`, for which the inhibition was 30.3% (inactive).

As to `Cc1c(N=CC=Nc2c(C)n(C)n(-c3ccccc3)c2=O)c(=O)n(-c2ccccc2)n1C`, the inhibition is -5.1% (inactive).

For the molecule `COc1cc(OC)c2c(c1)OC(c1ccc(OC)c(OC)c1)C(O)C2=O` (stereo unspecified), the inhibition was 1.6% (inactive).

In the case of `O=C(Oc1ccc(NC2=C(Cl)C(=O)c3ccccc3C2=O)cc1)c1ccc([N+](=O)[O-])cc1`, the inhibition was 32.9% (inactive).

With `Cc1ccc([N+](=O)[O-])c2cccnc12`, the inhibition was 13.6% (inactive).

For `Cn1c(CSc2nc3ccccc3s2)nnc1SCC(=O)NCCCN1CCOCC1`, the inhibition was -11.8% (inactive).

For the molecule `O=C(Oc1cccc2cccnc12)c1ccc2c(c1)OCCO2`, the inhibition was 29.5% (inactive).

Consider `COCCCNC(=S)NNC(=O)c1ccc(S(=O)(=O)N2CCC(C)CC2)cc1`, for which the inhibition was -5.4% (inactive).

For the molecule `Cc1ccccc1C(=O)NC(=S)Nc1ccc(S(=O)(=O)N2CCOCC2)cc1`, the inhibition is 3.6% (inactive).
